This passage reports growth results from PubChem BioAssay (NCI).

Structures are written as SMILES. About 83,000 compounds went through this panel and 20% of them were active in at least one assay; those are over-represented in the sample as a whole.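 Growth was measured after 48 h exposure to one concentration of compound in 96-well plates. Values under 10 count as active.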 Values without a mark were called inactive. Activity calls are given as the source filed them.

Among the test systems are NCI-H23 lung; NCI-H226 lung; HOP-62 NSCLC; NCI-H460 lung; HOP-92 NSCLC; NCI-H522 lung; A549/ATCC NSCLC; 786-0 renal; COLO 205 colon.
Holding throughout (assay): NCI-60 one-dose screen, 48 h (100 = growth as untreated, 0 = no growth, -100 = all killed)
Common to all, as to conditions: 10 µM

Turning to `CC(C)(C)OC(=O)N1CCc2c(sc3ncnc(N/N=C/c4ccc(Br)cc4)c23)C1`, the growth with NCI-H23 lung is 71.8%; in the assay with NCI-H226 lung it was 79%; in the assay on HOP-62 NSCLC, 69%; in the assay on NCI-H460 lung it was 39.6%; with HOP-92 NSCLC, 94.4%; in the assay on NCI-H522 lung it was 35.6%. Besides, the growth in the assay on A549/ATCC NSCLC is 50.2%; in the assay on 786-0 renal it was 76.5%; in the assay on COLO 205 colon, 41%.

Regarding `O=[N+]([O-])c1cccc(/C=N/NC(=S)NC23CC4CC(CC(C4)C2)C3)c1`, the growth was 86.6% in the assay on NCI-H23 lung; 48.4% in the assay on NCI-H226 lung; 24.3% with HOP-62 NSCLC; 56.4% in the assay with NCI-H460 lung; 64% with HOP-92 NSCLC; 88.8% in the assay on NCI-H522 lung. For the same molecule, the figures for the growth in the assay on A549/ATCC NSCLC, in the assay with 786-0 renal and in the assay with COLO 205 colon were 56.5%, 79.8% and 102%, respectively.

In the case of `COc1ccc(NC(=O)C2CC3C=CC2C3)c([N+](=O)[O-])c1` (stereo unspecified), the growth in the assay on NCI-H23 lung is 96%; in the assay on NCI-H226 lung it was 96.1%; in the assay on HOP-62 NSCLC, 100%; in the assay on NCI-H460 lung, 107%; in the assay on HOP-92 NSCLC, 81.9%; in the assay with NCI-H522 lung it was 94.9%. The growth in the assay on A549/ATCC NSCLC was 93.8%; in the assay with 786-0 renal, 123%; in the assay on COLO 205 colon, 115%.

`Cc1ccc(S(=O)(=O)N/N=C2\CCCc3ccccc32)cc1`: the growth was 87.1% in the assay with NCI-H23 lung; 90.9% in the assay on NCI-H226 lung; 108% with HOP-62 NSCLC; 96.7% in the assay on NCI-H460 lung; 99.5% with HOP-92 NSCLC; 103% in the assay with NCI-H522 lung. Moreover, the results for the growth in the assay with A549/ATCC NSCLC, in the assay with 786-0 renal and with COLO 205 colon were 101%, 116% and 115%, respectively.

Take `Cc1ccc(N=Nc2ccccc2)cc1`: the growth with NCI-H23 lung is 95.1%; with NCI-H226 lung it was 108%; in the assay on HOP-62 NSCLC it was 90.5%; in the assay on NCI-H460 lung it was 105%; in the assay with HOP-92 NSCLC, 90.9%; with NCI-H522 lung, 84.2%. Besides, the figures for the growth with A549/ATCC NSCLC, in the assay on 786-0 renal and in the assay on COLO 205 colon were 87.8%, 89.6% and 106%, respectively.

As for `COc1ccc(-c2cc(-c3ccc(OC)c(OC)c3)nc(SCCCC(=O)NO)n2)cc1`, the growth was -26.8% (active) in the assay on NCI-H23 lung; -15.3% (active) in the assay with NCI-H226 lung; -13.3% (active) in the assay with HOP-62 NSCLC; -4.97% (active) in the assay with NCI-H460 lung; -28.6% (active) in the assay with HOP-92 NSCLC; 2.7% (active) in the assay with NCI-H522 lung. For the same molecule, the growth was -0.0794% (active) in the assay with A549/ATCC NSCLC, -20.8% (active) in the assay on 786-0 renal and -12.4% (active) in the assay with COLO 205 colon.

Regarding `C=CCn1c(SCC(=O)Nc2ccc(C(=O)/C=C/c3ccc(OC)cc3)cc2)nnc1-c1ccc(OC)c(OC)c1`, the growth in the assay with NCI-H23 lung is 89.3%; in the assay with NCI-H226 lung it was 82.7%; in the assay with HOP-62 NSCLC, 92.6%; with NCI-H460 lung, 91.7%; in the assay with HOP-92 NSCLC, 83.2%; in the assay with NCI-H522 lung it was 65.6%. Besides, the growth is 85.8% with A549/ATCC NSCLC, 79.9% in the assay with 786-0 renal and 114% with COLO 205 colon.

As for `CC(=O)OC/C=C(/C)C[P+](c1ccccc1)(c1ccccc1)c1ccccc1`, the growth in the assay on NCI-H23 lung is 80.1%; with NCI-H226 lung it was 66%; with HOP-62 NSCLC, 65.6%; in the assay on NCI-H460 lung it was 40.3%; with HOP-92 NSCLC, 64.3%; with NCI-H522 lung it was 74.6%. Also, the growth in the assay on A549/ATCC NSCLC was 64.6%; with 786-0 renal it was 74.5%; with COLO 205 colon, 48.3%.

As for `Cc1ccc2nc(Cl)c(-c3nc4ccccc4o3)cc2c1`, the growth was 77.6% in the assay on NCI-H23 lung; 90.7% in the assay on NCI-H226 lung; 92.7% with HOP-62 NSCLC; 106% with NCI-H460 lung; 83% in the assay with HOP-92 NSCLC; 90.3% in the assay with NCI-H522 lung. The growth in the assay with A549/ATCC NSCLC was 99.6%; with 786-0 renal, 99.5%; in the assay with COLO 205 colon, 89.5%.

Consider `c1ccc2c(c1)Cc1ccccc1N2CCN1CCCCC1`, for which the growth with NCI-H23 lung was 90%; with NCI-H226 lung, 103%; in the assay with HOP-62 NSCLC, 84.1%; with NCI-H460 lung it was 107%; in the assay with HOP-92 NSCLC it was 85.8%; in the assay with NCI-H522 lung, 75.2%. For the same molecule, the growth in the assay on A549/ATCC NSCLC was 89.9%; in the assay on 786-0 renal, 95.3%; in the assay with COLO 205 colon, 82.2%.

As for `CCOC(=O)c1cc(C(=O)c2ccc(OC)c(OC)c2)n2c1ccc1ccc3cccnc3c12`, the growth with NCI-H23 lung was 39.2%; with NCI-H226 lung, 64.4%; with HOP-62 NSCLC, 29.8%; in the assay with NCI-H460 lung, 11%; with HOP-92 NSCLC, 18.9%; in the assay on NCI-H522 lung, 0.908% (active). The growth in the assay on A549/ATCC NSCLC is 36.8%; in the assay with 786-0 renal, 33.3%; in the assay with COLO 205 colon it was -2.29% (active).

In the case of `CC(C1=C(CN(C(=O)Cc2cn(-c3ccccc3)nc2-c2ccc(Cl)cc2)C(C)C)Cc2ccccc21)c1ccccn1` (stereo unspecified), the growth was 55.3% in the assay with NCI-H23 lung; 69.9% with NCI-H226 lung; 92.7% in the assay on HOP-62 NSCLC; 53.1% in the assay on NCI-H460 lung; 62.2% in the assay on HOP-92 NSCLC; 44.2% in the assay on NCI-H522 lung. Moreover, the values for the growth in the assay with A549/ATCC NSCLC, in the assay on 786-0 renal and with COLO 205 colon were 61%, 68.2% and 66.7%, respectively.

On to `COc1cc(C2CC(c3ccc4c(c3)OCO4)=NN2c2ccccc2)cc(OC)c1OC` (stereo unspecified), for which the growth was 93.9% in the assay on NCI-H23 lung; 102% in the assay on NCI-H226 lung; 104% with HOP-62 NSCLC; 103% with NCI-H460 lung; 84.1% in the assay with HOP-92 NSCLC; 73.4% with NCI-H522 lung. Moreover, the growth in the assay on A549/ATCC NSCLC was 98.5%; in the assay with 786-0 renal it was 95.9%; in the assay with COLO 205 colon, 86.8%.

Take `Clc1ccc(C2=NN=C3C(Cc4ccccc4)=Nc4ccccc4N3C2)cc1`: the growth with NCI-H23 lung was 90%; in the assay on NCI-H226 lung it was 92.8%; with HOP-62 NSCLC, 83.3%; in the assay with NCI-H460 lung, 86.8%; in the assay on HOP-92 NSCLC, 87.4%; with NCI-H522 lung, 38.4%. Besides, the growth with A549/ATCC NSCLC was 96.6%; in the assay on 786-0 renal, 64.1%; in the assay with COLO 205 colon, 105%.

On to `COc1ccc(-c2csc(NC(=O)c3ccc(Cc4n[nH]c(=O)c5cccnc45)cc3)n2)cc1`, for which the growth with NCI-H23 lung was 80.4%; in the assay on NCI-H226 lung it was 71.4%; with HOP-62 NSCLC, 92%; with NCI-H460 lung it was 97.4%; in the assay on HOP-92 NSCLC, 75.3%; in the assay with NCI-H522 lung it was 80.7%. The growth in the assay with A549/ATCC NSCLC was 101%; with 786-0 renal it was 99.2%; in the assay with COLO 205 colon, 110%.

In the case of `COc1cc(-c2csc(NC(=O)Nc3cc(C(F)(F)F)cc(C(F)(F)F)c3)n2)cc(OC)c1OC`, the growth with NCI-H23 lung is 4.18% (active); in the assay with NCI-H226 lung, 24.8%; in the assay with HOP-62 NSCLC, 13.1%; in the assay with NCI-H460 lung, 10.9%; with HOP-92 NSCLC, -25.9% (active); in the assay on NCI-H522 lung, -14.6% (active). Besides, the values for the growth in the assay with A549/ATCC NSCLC, in the assay on 786-0 renal and in the assay on COLO 205 colon were 11.9%, 13.4% and 0.569% (active), respectively.

As to `COc1ccc(C(c2ccc(OCCN(C)C)cc2)c2cc3ccccc3c3ccccc23)cc1` (stereo unspecified), the growth is 78.4% in the assay on NCI-H23 lung; 87.5% with NCI-H226 lung; 92.5% with HOP-62 NSCLC; -28.6% (active) in the assay with NCI-H460 lung; 63.6% in the assay with HOP-92 NSCLC; 75% with NCI-H522 lung. Further, the growth in the assay on A549/ATCC NSCLC is 55%; in the assay on 786-0 renal it was 50.6%; in the assay on COLO 205 colon, -50.6% (active).

With `O=C(Nc1ccc2c(O)cc(S(=O)(=O)O)cc2c1)c1ccc([N+](=O)[O-])cc1`, the growth in the assay on NCI-H23 lung was 100%; with NCI-H226 lung, 96.2%; in the assay on HOP-62 NSCLC, 83.3%; in the assay with NCI-H460 lung, 107%; in the assay on HOP-92 NSCLC, 89.8%; in the assay on NCI-H522 lung it was 84.7%. The growth was 79.3% with A549/ATCC NSCLC, 98.6% in the assay on 786-0 renal and 91.8% with COLO 205 colon.

As for `O=C(/C=C/c1cccc(B(O)O)c1)c1cccc(B(O)O)c1`, the growth with NCI-H23 lung was -0.41% (active); in the assay on NCI-H226 lung it was -59.2% (active); in the assay on HOP-62 NSCLC, -34.7% (active); with NCI-H460 lung it was 23.3%; in the assay on HOP-92 NSCLC it was 69.6%; in the assay on NCI-H522 lung, -9.1% (active). For the same molecule, the growth in the assay with A549/ATCC NSCLC is 34.2%; with 786-0 renal, -88.6% (active); in the assay on COLO 205 colon, -90.8% (active).
